CYP2C9 inhib – human CYP2C9 inhibition. P11712. CYP2C9 Supersomes, luciferin-H conversion, luminescence. inhibition, % at 5 µM. actives 20% (n = 96,000). AID 777;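 active = blocking of liver enzyme CYP2C9 beyond about 50% at 5 µM, limit read from the data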
Target sequence (P11712 whole entry, looked up): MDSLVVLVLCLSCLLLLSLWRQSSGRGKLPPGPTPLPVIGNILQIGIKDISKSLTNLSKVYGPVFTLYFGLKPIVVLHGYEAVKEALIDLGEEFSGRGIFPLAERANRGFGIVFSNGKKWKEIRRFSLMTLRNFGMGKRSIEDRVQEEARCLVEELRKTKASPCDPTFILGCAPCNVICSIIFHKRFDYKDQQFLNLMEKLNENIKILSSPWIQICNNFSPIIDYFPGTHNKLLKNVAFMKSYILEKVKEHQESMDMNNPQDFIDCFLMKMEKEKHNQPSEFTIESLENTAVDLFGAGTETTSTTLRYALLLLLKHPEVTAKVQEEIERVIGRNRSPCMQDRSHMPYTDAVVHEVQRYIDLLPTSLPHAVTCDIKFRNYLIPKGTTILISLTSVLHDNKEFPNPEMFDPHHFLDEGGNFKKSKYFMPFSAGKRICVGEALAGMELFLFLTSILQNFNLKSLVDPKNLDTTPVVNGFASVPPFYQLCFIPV
CD11b adhes inh – inhibitors of human CD11b/CD18 binding to fibrinogen; K562 CD11b/CD18 adhesion to fibrinogen, ATPlite luminescence; Mn2+ added to activate the integrin; inhibition, % at 10 µM; P05107+P11215; actives 0.54% (n = 93,000);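 active = primary inhibition of 50% or more at 10 µM, then 40% or more on retest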
CYP2C19 act – cytochrome P450 2C19 (human) activation; activation factor at 5 µM; 96,000 tested, under 10 active; recombinant CYP2C19, luciferin-H EGE luminescence; hits give high values; 0 = fully inhibited enzyme, 1 = untreated enzyme;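 active = activation factor of at least 2 at 5 µM in the primary screen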;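 also: 0 = wells with 2.5 mM tranylcypromine and 1 = vehicle-only wells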
CYP2C9 act – activators of human CYP2C9; recombinant CYP2C9, luciferin-H conversion, luminescence; hits give high values; factor 1 = untreated enzyme, 0 = blocked; activation factor at 5 µM; actives 1.4% (n = 96,000);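 active = activation factor of 2 or more for CYP2C9 at a 5 µM dose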;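 also: 0 = sulfaphenazole-blocked wells and 1 = vehicle-only wells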
CYP2C19 inhib – blocks human cytochrome P450 2C19; P33261; CYP2C19 Supersomes, luciferin-H EGE luminescence, 30 min; inhibition, % at 5 µM; actives 21% (n = 96,000); AID 778;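 active = CYP2C19 inhibition above a set limit at 5 µM in the primary screen, cut at about 50% in these data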;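 also: plate controls were negative control wells for no effect and 2.5 mM tranylcypromine positive control for full effect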
CD11b adhes enh – enhancers of human CD11b/CD18 binding to fibrinogen; P05107+P11215; K562 CD11b/CD18 adhesion to fibrinogen, ATPlite luminescence; activation, % at 10 µM; actives 0.07% (n = 93,000);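 active = 10 µM primary screen giving 50% or more activity, confirmed by 40% or more on retest at that dose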
* = called active by the depositor; nt = not tested or not shown. Shown are actives, neighbours in structure and some others; about 28% of the full set was active somewhere.

SMILES	CYP2C9 inhib	CD11b adhes inh	CYP2C19 act	CYP2C9 act	CYP2C19 inhib	CD11b adhes enh
CCc1cc2ccc(C)cc2nc1SCC(=O)c1ccc(NC(C)=O)cc1	92*	nt	0.4	0.1	63*	nt
COc1cc2c(cc1NC(=O)CSc1ccc(C)cc1)oc1ccccc12	48	nt	0.8	0.5	23	nt
COc1ccc(OC)c(S(=O)(=O)n2cccn2)c1	-23	-9	0.9	1.2	5	3
C=CCn1c(SC(C)C(=O)NCc2ccc3c(c2)OCO3)nc2scc(-c3ccccc3)c2c1=O (stereo not drawn)	80*	nt	0.2	0.2	76*	nt
CCCCn1c(NC(=O)c2ccccc2)nc2ccccc21	73*	-3	0.4	0.3	61*	-1
Cc1cc(F)c(F)c(C(=O)N2CCN(C)CC2)c1Cl	-123	-11	0.9	2.2*	9	4
CSC(=NNC(=O)c1ccc(O)cc1)SC	10	-6	0.9	0.9	10	2
CC1(C)Cc2ccccc2-c2nc(NCCCO)n(-c3ccccc3)c(=O)c21	5	6	0.8	1	18	-1
COCCn1nnnc1C(c1cc2cc(C)cc(C)c2[nH]c1=O)N1CCN(c2ccccc2F)CC1 (stereo not drawn)	78*	-11	0.7	0.2	35	8
O=C(Cc1csc(N2CCOCC2)n1)N/N=C/c1ccc(Cl)cc1Cl	14	55*	0.8	0.9	25	-3
C/C(N)=C(/C#N)C(=O)COC(=O)c1cc(-c2ccc(Br)cc2)nc2ccccc12	nt	26	nt	nt	nt	-2
CCCCN(CC)CCCNC(=O)Cn1nc(Cc2ccncc2)c2ccccc2c1=O	34	-15	0.9	0.7	11	-7
CCS(=O)(=O)N1CCC(NC(=O)C2CCCCC2)CC1	-6	15	1.1	1.1	-11	-2
COc1ccc2c(c1)C1C=CCC1C(c1cc3c(cc1Br)OCO3)N2 (stereo not drawn)	75*	nt	0.3	0.2	70*	nt
O=C(Nc1cc(C(F)(F)F)ccc1N1CCOCC1)c1ccccc1F	-7	nt	0.9	1.1	8	nt
CCCc1nc2oc3cc(OC)ccc3c(=O)c2c(=O)n1Cc1ccco1	-12	5	0.9	1.1	7	-2
Nn1c(Cc2ccccc2F)nnc1SCn1nnc2ccccc2c1=O	26	2	0.4	0.7	64*	-2
O=C(NCc1cccnc1)c1cc(S(=O)(=O)N2CCCCC2)ccc1Cl	94*	-28	0.2	0.1	80*	5
CC(C)c1cc(Br)ccc1OCCCN1C(=O)NC(C)(C)C1=O	78*	22	0.1	0.2	92*	-1
COc1cccc(OC)c1OCC(C)CNCC1CCCO1 (stereo not drawn)	6	5	0.9	0.9	6	-4
C=CCSC1=NC(N)=C(C#N)C2(CCCCC2)C1C(N)=O (stereo not drawn)	32	-5	0.1	0.7	89*	-3
COc1ccc(CSc2n[nH]c(C)n2)cc1Br	14	2	0.6	0.9	39	-5
CCOC(=O)c1nnc(-c2ccccc2)nc1Sc1ccccc1Cl	54*	-13	0.8	0.5	20	2
Cc1cccc(NS(=O)(=O)c2cccc3cccnc23)n1	-152	-12	0.9	2.5*	5	3
O=C(Nc1ccc2c(c1)CCC2)C1COc2ccccc2O1 (stereo not drawn)	-1	9	0	1	95*	-1
SMILES	CYP2C9 inhib	CD11b adhes inh	CYP2C19 act	CYP2C9 act	CYP2C19 inhib	CD11b adhes enh
O=C1CCCCC1Sc1nnc(Cc2cccs2)n1CCc1ccccc1 (stereo not drawn)	70*	5	0.3	0.3	68*	9
O=C(Nc1ccc(F)cc1)C1CCCCC1	14	-20	0.6	0.9	37	-4
Cc1ccc(C(=O)Nc2cccnc2)cc1NC(=O)c1ccco1	54*	-4	1.1	0.5	-6	-2
Cc1ccccc1-n1nnnc1Sc1nnnn1-c1ccccc1	17	2	0.1	0.8	88*	-1
O=S(=O)(NCC(c1cccnc1)N1CCN(c2ccccc2)CC1)c1cc(F)ccc1F (stereo not drawn)	38	-5	0.6	0.6	36	19
COC(=O)c1ccc(CSc2nc(C)nc3sc(C)c(C)c23)o1	4	-5	0.7	1	32	4
COc1ccc(-c2cc(C(F)(F)F)nc(SCC(=O)Nc3sc4c(c3C#N)CCC4)n2)cc1	68*	3	0.7	0.3	28	4
Cc1cc(NC(=O)CSc2nc3cc4c(cc3c(=O)n2CCc2ccccc2)OCO4)no1	46	nt	0.4	0.5	59*	nt
CC(C)C(OC(=O)c1cc2occc2n1C)C(=O)NCc1ccc2c(c1)OCO2 (stereo not drawn)	85*	0	0.3	0.1	74*	2
COc1ccccc1-c1nnc(NC(=O)c2ccc(S(=O)(=O)N(C)C)cc2)o1	-15	-14	1	1.2	2	-4
COc1c[nH]n(C2CCCCC2)c(=O)c1=O	22	5	1	0.8	2	0
CC1CCCCC1NC(=O)Cn1[nH]c(=O)c2ccccc2c1=O (stereo not drawn)	-6	0	0.6	1.1	41	-5
Cc1cc(NC(=O)Cc2cccs2)nn1CC(=O)NCc1ccco1	-11	-14	1	1.1	1	2
Cn1c(=O)c2c(SCc3cccnc3)nc(CC(C)(C)C)nc2n(C)c1=O	98*	-6	0.1	0	90*	4
CCOC(=O)CCc1c(C)nc2ncnn2c1C	-9	nt	1.1	1.1	-7	nt
C(=N\c1nc2ccccc2n1Cc1ccccc1)/c1cccs1	36	1	0.9	0.6	7	-5
Cn1c(=O)[nH]c(=O)c2c1nc(NCCCO)n2CCCc1ccccc1	10	nt	0.9	0.9	10	nt
O=C(NCc1ccc(OC(F)(F)F)cc1)C1CC(c2c(Cl)cccc2Cl)=NO1 (stereo not drawn)	48	5	0.1	0.5	87*	2
C=CCNc1nc2ccccc2nc1NS(=O)(=O)c1cccs1	93*	0	1	0.1	-2	-1

Assay outcomes from PubChem BioAssay.
